Source: PubChem BioAssay (National Center for Advancing Translational Sciences (NCATS))
Most compounds without a hit are left out; they make up all but 9.4% or so of the library.
IMPase inh: membrane-permeable compound that blocks inositol monophosphatase; AID 901; P97697; 120,000 tested, under 10 active; CHO-M1 cells, IP1 accumulation, HTRF TR-FRET ratio; inhibition (IP1 accumulation), % at 46.1 µM; active means well fitted curve in the direction sought with a large enough effect in the signal ratio, not every such curve was filed as active; inconclusive means small, poorly fitted or top-dose-only effect, or a change in a side signal; inactive means no such curve, though single readings can be large or run the other way; the % refers to the signal ratio;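 further: cells stimulated with carbachol in lithium chloride buffer; plate controls were DMSO basal wells for no effect and reference inhibitor wells for full effect; higher means more IMPase inhibition seen as more IP1 and lower FRET ratio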
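CHO-M1, 2000 cells/well, cultured 16–30 h; cpd up to 46 uM; carbachol (50 uM solution, stimulation buffer w/ 50 mM LiCl, pH 7.4), 30 min 37C; IP-One TR-FRET, 10 min RT; Ex 320/Em 665, 620; Hill-fit AC50.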
HTT cytoprotect: cytoprotection in Huntington HTT-Q103 PC12 cell model; Potency, µM (highest dose often 56.4 µM), for the others: cytoprotection (ATP increase), usual class: activators; 230,000 tested, 0.14% active; PC12 HTT-Q103 induced, cytoprotection, ATP luminescence, 40 h; AID 1471; further: potency means the concentration at half of the fitted maximal effect; % of control where 0% means no effect; nearly all actives have a fitted effect of over 45% in size
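ATP quantification (ATPlite) reports survival of PC12 cells in which tebufenozide, 100 nM final, switches on Htt exon 1 with 103 glutamines linked to GFP; compounds are titrated.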
IMPase Li cell: membrane-permeable IMPase blocker, potentiated with lithium; CHO-M1 cells, IP1 TR-FRET (IP-One), carbachol + lithium; Potency, µM (series often up to 59.4 µM), for the others: at the highest dose activity, negative = IMPase inhibition, hits mostly inhibitors; 210,000 tested, 0.35% active;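 further: IP1 builds up when IMPase is blocked and the TR-FRET signal falls; potency means the concentration at half of the fitted maximal effect; plate controls were basal vehicle for no effect and high inhibitor control for full effect; nearly all actives have a fitted effect of over 50% in size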
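IP1 accumulation measured by competitive TR-FRET in lysed CHO-M1 cells after 30 min compound exposure at 37C, with a small lithium addition to potentiate weak responses. Hill-equation AC50 from ratio and donor-channel data.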
ALDH1A1 block: blocks purified human ALDH1A1 activity | Purified ALDH1A1, NADH fluorescence, propionaldehyde substrate | Potency, µM (titrated, usually from 75.3 µM), for the others: at the highest dose activity, negative = inhibition, most hits filed as inhibitors | 220,000 tested, 7.3% active | AID 1030; active means well fitted inhibition curve with a large enough effect, not every such curve was filed as active; inconclusive means small, poorly fitted or top-dose-only effect, or another doubt; inactive means no such curve, though single readings can be large or run the other way;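 further: potency means the concentration at half of the fitted maximal effect; plate controls were no enzyme wells and a reference inhibitor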
Target sequence (P00352 whole entry, looked up): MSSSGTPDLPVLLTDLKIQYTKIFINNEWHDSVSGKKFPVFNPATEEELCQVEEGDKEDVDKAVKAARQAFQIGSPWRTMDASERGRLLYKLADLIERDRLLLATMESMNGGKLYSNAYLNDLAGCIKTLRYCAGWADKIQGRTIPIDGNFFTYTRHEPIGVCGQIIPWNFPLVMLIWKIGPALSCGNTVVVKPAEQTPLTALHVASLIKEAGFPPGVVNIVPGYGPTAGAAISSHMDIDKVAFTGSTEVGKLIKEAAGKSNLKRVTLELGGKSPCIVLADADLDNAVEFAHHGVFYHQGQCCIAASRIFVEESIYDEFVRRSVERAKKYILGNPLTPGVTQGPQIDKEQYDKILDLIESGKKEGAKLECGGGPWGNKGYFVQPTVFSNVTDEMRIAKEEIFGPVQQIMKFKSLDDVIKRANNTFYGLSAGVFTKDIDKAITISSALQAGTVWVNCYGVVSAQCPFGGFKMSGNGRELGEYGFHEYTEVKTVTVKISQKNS
HTT aggregate: inhibitors of mutant huntingtin aggregate formation in PC12 cells; PC12 HttQ103-GFP aggregates, Acumen cytometry, 40 h; Potency, µM (series often up to 46.1 µM), inactives show at the top dose activity change, negative = inhibition, usual class: inhibitors; 220,000 tested, 1.1% active; AID 1688; further: potency means the concentration at half of the fitted maximal effect; on the % scale 0 is the no-effect control and ±100 the full control effect; nearly all actives have a fitted effect of over 60% in size
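PC12 cells stably carrying ecdysone-inducible HTT exon 1 Q103–GFP were induced with tebufenozide (100 nM final) and treated with library compounds in titration. GFP aggregates in lysates were counted by laser scanning cytometry.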
HPGD inh: inhibitors of human 15-hydroxyprostaglandin dehydrogenase (HPGD); P15428; purified HPGD, NADH fluorescence kinetic, PGE2 substrate; Potency, µM, without a hit: top-dose activity change, negative = inhibition, usual class: inhibitors; 150,000 tested, 4.3% active; AID 894; active means well fitted inhibition curve with a large enough effect, not every such curve was filed as active; inconclusive means small, poorly fitted or top-dose-only effect, or another doubt; inactive means no such curve, though single readings can be large or run the other way; further: potency means the concentration at half of the fitted maximal effect; on the % scale 0 is the no-effect control and ±100 the full control effect
Target sequence (P15428 whole entry, looked up): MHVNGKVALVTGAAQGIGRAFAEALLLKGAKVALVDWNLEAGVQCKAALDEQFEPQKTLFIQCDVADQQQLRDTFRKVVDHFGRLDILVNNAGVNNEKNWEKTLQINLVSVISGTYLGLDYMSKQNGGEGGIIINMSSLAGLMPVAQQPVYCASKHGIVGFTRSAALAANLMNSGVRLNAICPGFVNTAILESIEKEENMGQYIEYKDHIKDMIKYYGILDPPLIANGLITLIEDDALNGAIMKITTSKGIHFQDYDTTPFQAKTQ
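NADH formation kinetics: reaction with 30 uM PGE2 and 1 mM NAD+ (final), 20 nM enzyme, Tris-HCl pH 8 with Tween 20, after 15 min compound preincubation at room temperature. Fluorescence change, last versus first of five reads.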
* hit, by the source's call; ? = inconclusive; · = not tested or not shown; ! = a repeat was not active; [ ] = remark or other dose. Unless noted, the call rests on the fitted dose curve; in most records, active means well fitted curve in the direction sought with a large enough effect; inconclusive means small, poorly fitted or top-dose-only effect, or another doubt; inactive means no such curve, though single readings can be large; an effect the other way counts as inactive or inconclusive.

SMILES	IMPase inh	HTT cytoprotect	IMPase Li cell	ALDH1A1 block	HTT aggregate	HPGD inh
Cc1ccc(-c2[nH]c3ccccc3c2C(C[N+](=O)[O-])c2ccco2)cc1 (stereo not drawn)	2	-59%	44%[38.3 µM]	28µM*	?	-29%
Cc1ccccc1CN1CCN(CC(=O)NCc2ccccc2)C1=O	-2	4.5µM*	16%[38.3 µM]	-1%	-3%	-5%
O=C(Oc1ccccc1C(=O)Nc1ccccc1)c1ccc(Br)c([N+](=O)[O-])c1	·	-19%[10 µM]	12%	14µM*	-22%	-22%
COc1cc([N+](=O)[O-])ccc1NC(=O)CCCOc1cccc(C)c1C	6	0%[10 µM]	2%	14µM*	-3%	-16%
Cc1ccc([N+](=O)[O-])cc1S(=O)(=O)N(C)C	-1	-54%	10%	32µM*!	·	5%
O=C(COC(=O)c1ccc([N+](=O)[O-])s1)NCc1ccc(F)cc1	·	14%[10 µM]	4%	7.1µM*	-25%	-1%
Cc1nc(NC(=O)CCl)sc1C(=O)N(C)C	·	19%[10 µM]	5%	32µM*	-2%[9.22 µM]	·
CC(=O)N1CCC2(CC1)CCN(C(=O)Nc1cccc(C#N)c1)CC2	·	?	-5%	-3%	·	-1%
Cc1ccc(S(=O)(=O)NC(=O)O[C@@H]2C(=O)c3cc(Br)ccc3O[C@H]2c2ccc3c(c2)OCO3)cc1	·	-42%	-3%	-4%	·	-13%
COCCCN1C(=O)c2ccc(C(=O)NCc3ccco3)cc2C1=O	4	14%	-4%[38.3 µM]	13µM*	-3%	-17%
CCOC(=O)c1cnc2c(ccc3ccccc32)c1Nc1ccccc1O	7	·	·	·	·	·
CC1(C)Cc2nc3oc4c(=O)n(CC(=O)Nc5ccc(Cl)cc5)cnc4c3cc2CO1	·	21%[10 µM]	·	·	-21%[9.22 µM]	·
N#Cc1ccc(OCC(=O)Nc2cc(S(=O)(=O)N3CCOCC3)ccc2N2CCOCC2)cc1	·	-22%[10 µM]	·	·	-3%[9.22 µM]	·
O=C(Nc1ccon1)c1csc2ccccc12	-3	11%[0.074 µM]	-8%[38.3 µM]	?	-12%	25µM*
COC(=O)C1=C(C)NC(=S)NC1c1ccc(-c2ccccc2C(=O)OC)o1 (stereo not drawn)	·	-23%	6%	16µM*	4%	·
CCCCNC(=S)N=Nc1c(O)n(Cc2ccccc2)c2ccccc12	1	2%[10 µM]	·	20µM*	?	·
O=[N+]([O-])c1c(Nc2ccccc2O)ccc2nonc12	·	?	-1%	5%	10%	·
Cc1ccc([N+](=O)[O-])c(OCCN2CCC(Cc3ccccc3)CC2)c1	·	4%[10 µM]	19%	32µM*	3%	·
Cc1ccc2c(c1)N(CC(=O)NCC1COc3ccccc3O1)C(=O)CO2 (stereo not drawn)	·	-3%	·	·	·	·
CNc1cc(N2CCCCCC2)ccc1[N+](=O)[O-]	13	-3%	28%[38.3 µM]	10µM*	8%	?
CC1Cc2ccccc2N1C(=O)CSc1nc2ccccc2s1 (stereo not drawn)	-11	?	9%	-5%	-4%	-17%
Cc1ccsc1/C=N/N1CCN(Cc2ccccc2)CC1	·	1%[10 µM]	21%	16µM*	-3%	·
O=C(O)c1cc(O)c2c(c1)C(=O)c1cc(O)cc(O)c1C2=O	·	-22%[10 µM]	27%	25µM*	-3%[9.22 µM]	14µM*
COc1ccc(F)cc1S(=O)(=O)N1CCN(Cc2ccc3c(c2)OCO3)CC1	7	10%	19%[38.3 µM]	-13%	8%	0%
CO[C@@H]1/C=C\CC(=O)N[C@@H](C)C(=O)OC[C@H](NS(=O)(=O)c2ccc(C)cc2)[C@H](C)/C=C\CC(=O)OC[C@H]1C	·	?	·	4%[13.5 µM]	·	·
SMILES	IMPase inh	HTT cytoprotect	IMPase Li cell	ALDH1A1 block	HTT aggregate	HPGD inh
CC(C)CC(=O)N1CCN(Cc2cccc([N+](=O)[O-])c2)CC1	·	-8%[10 µM]	2%	?	-8%[9.22 µM]	·
O=C(Nc1ccc(Br)cc1)C1CCCN(S(=O)(=O)c2ccc(Br)s2)C1 (stereo not drawn)	-1	·	·	·	·	·
CCN(CC)S(=O)(=O)c1cc(C(=O)Nc2cccnc2)ccc1Cl	7	-56%[10 µM]	44%[38.3 µM]	4.5µM*	13%	-7%
Cc1noc(/C=C/N(C)C)c1S(=O)(=O)N(C)CC(=O)N1CCc2ccccc21	-10	12%[10 µM]	4%	3%	7%	-5%
O=C(Cc1ccccc1)N1CCN(S(=O)(=O)c2cccc([N+](=O)[O-])c2)CC1	·	16%[10 µM]	6%	?	19%[9.22 µM]	·
Cn1ncc(S(=O)(=O)Cc2ccccc2)c(Cl)c1=O	·	-1%[10 µM]	·	1.1µM*	-3%[9.22 µM]	·
O=c1c2c(n3cnnc3n1-c1ccccc1)-c1ccccc1CC21CCCCC1	-13	-26%	-19%[38.3 µM]	20µM*	12%	-17%
COc1cc(OC)cc(-c2nnc(SCC(=O)N3CCC(C)CC3)o2)c1	7	·	·	·	·	·
CO[C@@H]1COC(=O)C/C=C\[C@H](C)[C@H](OC)COC(=O)[C@H]2CCCN2C(=O)C/C=C\[C@H]1C	·	?	·	-3%[13.5 µM]	·	·
CN(C)S(=O)(=O)c1nc(Cl)c2[nH]cnc2n1	·	3%[10 µM]	3%	4%[13.5 µM]	·	-7%
NS(=O)(=O)c1ccc(O)c(NC(=O)c2ccc([N+](=O)[O-])o2)c1	·	-12%[10 µM]	·	2.5µM*	-5%[9.22 µM]	·
CCc1cccc(NCc2ccccc2-c2nnc(-c3ccccc3Cl)o2)c1	3	·	·	·	·	·
CC(=O)Nc1ccc2c(c1)C(=O)c1ccccc1C2=O	-6	-62%	-4%[38.3 µM]	3.5µM*	7%	-4%
S=C(NC1CCCCC1)c1ccc2c(c1)OCO2	-2	-45%	-6%[38.3 µM]	?	-12%	20µM*
Clc1cccc(Nc2nc(-c3ccncc3)cs2)c1	·	7%[10 µM]	13%	-2%	3%[9.22 µM]	·
O=C1COc2ccc(C(=O)CCl)cc2N1	·	7%[10 µM]	·	0.11µM*	-8%[9.22 µM]	·
C[C@H](O/N=C1/[C@H]2O[C@@H]2[C@@H](O)[C@H]2[C@H]1CCn1c(=O)n(-c3ccccc3)c(=O)n12)c1cn([C@H](CO)Cc2ccccc2)nn1	·	14%[10 µM]	·	-1%[13.5 µM]	·	·
O=C(NCCCN1CCCCCC1)[C@@H](c1ccccc1)C1CCCCC1	5	-3%	8%	4%	·	3%
